Laboratory results as given in publication PMC4336329 (PLoS ONE, 2015).
The campaign covered roughly 310,000 compounds. About 14,000 (4.5%) showed an effect of 50% or more. Effects have a minus sign here. The sample as a whole holds a higher share of strong results than the screen did.

The compounds below were run against human ether-à-go-go-related gene (hERG) potassium channel (human, UniProt Q12809) (assay: primary screen, population patch clamp on CHO cells stably expressing hERG; higher = less effect of the substance).
Sequence of human ether-à-go-go-related gene (hERG) potassium channel (Q12809 whole entry, looked up): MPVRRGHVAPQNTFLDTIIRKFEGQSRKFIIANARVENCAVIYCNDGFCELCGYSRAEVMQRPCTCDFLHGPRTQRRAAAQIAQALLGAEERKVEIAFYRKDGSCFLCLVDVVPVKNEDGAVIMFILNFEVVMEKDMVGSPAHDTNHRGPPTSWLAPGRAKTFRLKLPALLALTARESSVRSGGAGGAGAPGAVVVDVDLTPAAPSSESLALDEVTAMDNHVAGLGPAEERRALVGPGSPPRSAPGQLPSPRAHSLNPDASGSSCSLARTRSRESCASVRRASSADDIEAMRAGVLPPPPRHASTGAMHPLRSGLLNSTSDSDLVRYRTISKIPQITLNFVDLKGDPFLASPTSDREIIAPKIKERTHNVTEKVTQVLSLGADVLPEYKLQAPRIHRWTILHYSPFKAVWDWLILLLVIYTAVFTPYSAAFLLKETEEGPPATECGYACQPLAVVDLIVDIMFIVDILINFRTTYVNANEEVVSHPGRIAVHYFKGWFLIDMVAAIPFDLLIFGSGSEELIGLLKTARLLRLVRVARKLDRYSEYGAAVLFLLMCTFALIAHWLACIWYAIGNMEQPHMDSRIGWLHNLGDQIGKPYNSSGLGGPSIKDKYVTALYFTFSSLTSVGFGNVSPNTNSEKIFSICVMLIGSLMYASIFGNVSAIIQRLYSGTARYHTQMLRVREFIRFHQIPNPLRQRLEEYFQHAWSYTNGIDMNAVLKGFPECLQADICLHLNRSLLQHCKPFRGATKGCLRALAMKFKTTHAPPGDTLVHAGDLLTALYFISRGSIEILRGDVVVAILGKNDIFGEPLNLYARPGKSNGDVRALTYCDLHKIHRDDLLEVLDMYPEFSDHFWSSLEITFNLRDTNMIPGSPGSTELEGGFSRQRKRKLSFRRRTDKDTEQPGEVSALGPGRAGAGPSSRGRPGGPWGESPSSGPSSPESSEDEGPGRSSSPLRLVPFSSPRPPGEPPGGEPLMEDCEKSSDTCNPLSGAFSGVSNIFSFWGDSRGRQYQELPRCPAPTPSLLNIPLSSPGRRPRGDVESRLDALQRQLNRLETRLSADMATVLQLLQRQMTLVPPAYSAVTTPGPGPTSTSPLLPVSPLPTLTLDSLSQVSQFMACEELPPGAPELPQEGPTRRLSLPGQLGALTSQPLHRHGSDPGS
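Also: peak tail current of the secondary pulse compared with the same well before compound.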

Row | Compound | hERG current change (%, negative = inhibition) at 10uM
1 | Cc1ccc2cc(C)c3nnc(SCC(=O)Nc4nc5c(s4)CCCC5)n3c2c1C | -53.8%
2 | Cc1cc2c(NC(=O)CCCC(=O)O)cccc2nn1 | 13.6%
3 | CC(=O)Nc1ccc(NC(=O)COC(=O)c2cc([N+](=O)[O-])ccc2N2CCOCC2)cc1 | 0.326%
4 | Cn1c(=O)n(C)c2cc(C(=O)c3ccccc3)ccc21 | -1.74%
5 | COC(=O)c1sccc1NC(=S)N1CCCCC1C (centres unmarked) | -25.6%
6 | CC(C)Cc1nnc(NC(=O)c2ccc(N3CCCC3=O)cc2)s1 | 2.3%
7 | N#Cc1ccc(C23CC4(C2)[C@H](CN(Cc2ccc(C(F)(F)F)cc2)[C@@H]4c2ccccc2)C3c2ccccc2)cc1 (some centres unmarked) | 13.5%
8 | Cc1ccc(S(=O)(=O)N(C)C)cc1NC(=O)COC(=O)C1CC1 | 16.2%
9 | COc1cccc(O)c1CN1CCCC(C(=O)c2cccc(C(F)(F)F)c2)C1 (centres unmarked) | -57.5%
10 | CCC1=NN(C(=O)c2ccc(C)cc2)C(O)(c2ccc(Br)cc2)C1 (centres unmarked) | -10.7%
11 | Cc1ccc(NC2CCCN(C(=O)c3snnc3C)C2)cc1C (centres unmarked) | 0.46%
12 | COCCCNCCOCCOc1ccc(Cl)cc1C(C)(C)C.O=C(O)C(=O)O | -50.6%
13 | Cc1ccc(-c2c(C(=O)NCc3ccccc3)oc(=O)c3ccccc23)cc1 | 1.98%
14 | O=C(c1ccco1)N1CCN(C(c2ccccc2Cl)c2nnnn2Cc2cccs2)CC1 (centres unmarked) | -56.2%
15 | O=C(Cc1cccs1)Nc1ccc(S(=O)(=O)N2CCCC2)cc1 | 10.6%
16 | O=S(=O)(c1cccc(COc2c(Cl)cccc2Cl)c1)N1CCOCC1 | -12%
17 | Cc1cccc(NC(=O)NNS(=O)(=O)c2ccc(F)cc2)c1 | -1.81%
18 | Cn1cc(C(=O)OCC(=O)Nc2ccccc2)c2ccccc21 | -8.39%
19 | CCOc1cc(/C=N/NC(=O)c2cccnc2)cc(Br)c1OCC(N)=O | -22.5%
20 | COc1cc(/C=N/N=C(N)N)ccc1OCc1ccc(Cl)cc1 | -50.5%
21 | CC(Nc1nc(N2CCNCC2)nc2ccccc12)c1ccccc1 (centres unmarked) | -66.2%

Row | Compound | hERG current change (%, negative = inhibition) at 10uM
22 | Cc1cc(C)c2c3c(oc2n1)C(=O)N(c1cccc(Cl)c1)CC(=O)N3 | 1.82%
23 | CCOC(=O)N1CCC(N(CCN(C)C)C(=S)Nc2ccccc2OC)CC1 | -16.2%
24 | O=c1c2c3c(sc2[nH]c(=S)n1Cc1ccco1)CCC3 | 6.17%
25 | CSc1nnc(-c2ccc(Cl)cc2Cl)o1 | 1.62%
26 | O=C(Nc1ccc(Br)cn1)c1ccc2ccccc2c1 | 26.8%
27 | COC(=O)[C@H]1Cc2c([nH]c3ccccc23)[C@H](c2ccccc2)N1 | 5.76%
28 | O=C(COC(=O)CNS(=O)(=O)c1ccc(F)c(F)c1F)Nc1ccc(OC(F)F)cc1 | -65.2%
29 | COc1ccccc1/C(O)=C(\C#N)c1nc2ccccc2[nH]1 | 15%
30 | NC(=O)C1CCN(CCC(=O)Nc2cccc(Cl)c2)CC1 | 0.151%
31 | CCN(CC(=O)NCc1cccs1)C(=O)COc1ccc(C(C)=O)cc1 | -45.1%
32 | C/C(=N/NC(=O)CN1CCN(Cc2ccccc2Cl)CC1)c1cccs1 | -17.8%
33 | CCC(OC(=O)c1nsc(Cl)c1Cl)C(=O)NCCc1ccccc1 (centres unmarked) | 16%
34 | Cc1cc(Br)ccc1NC(=O)CNC(=O)c1ccc(-n2cncn2)c([N+](=O)[O-])c1 | -59.9%
35 | O=C(CCN1CCOCC1)c1ccc(Cl)cc1 | 28.3%
36 | Cc1cc(C(=O)N2CCN(c3ccc(F)cc3)CC2)on1 | -14.5%
37 | COc1ccc(N(C(=O)c2ccc(S(=O)(=O)N3CCCC3)cc2)C2C=CS(=O)(=O)C2)cc1 (centres unmarked) | -31.9%
38 | CC(NC(=O)OCc1ccccc1)c1ccccc1 (centres unmarked) | -22.9%
39 | O=C1C2CCCN2C(=O)N1CCCCN1CCN(c2cccc(Cl)c2)CC1 (centres unmarked) | -65.6%
40 | CC1CCC2(CC1)NC(=O)N(CC(=O)NCc1cccs1)C2=O (centres unmarked) | 1.95%
41 | Cc1c(C(=O)N2CCC(n3nccc3NC(=O)C3CC3)CC2)[nH]c2ccc(Cl)cc12 | -59.4%
42 | COc1ccc(NC(=O)c2cccs2)c([N+](=O)[O-])c1 | -3.28%

Row | Compound | hERG current change (%, negative = inhibition) at 10uM
43 | S=C1NCN(CCc2ccccc2)CN1Cc1ccccc1 | 14.8%
44 | O=C(NCCc1ccccc1)C1(S(=O)(=O)c2ccc(Cl)cc2)CC1 | 6.29%
45 | Cc1ccc(CSc2nc3sc(C)c(C)c3c(=O)n2Cc2ccco2)cc1 | -6.19%
46 | CC(C)(C)CN1CCN(CC#Cc2ccccc2)CC1CCO (centres unmarked) | 0.803%
47 | CC(=O)c1cccc(S(=O)(=O)N2CCC(c3nc4ccccc4[nH]3)CC2)c1 | -56.6%
48 | Cc1[nH][nH]c(=O)c1C(c1ccc(O)c(Br)c1)c1c(C)[nH][nH]c1=O | 4.34%
49 | CCN(C(=O)COC(=O)CSc1ccc(C(N)=O)cc1[N+](=O)[O-])C1CCCCC1 | 5.86%
50 | Cc1cc(NC(=O)C(C)SCC(=O)OCC(=O)N(Cc2ccccc2)C(C)(C)C)no1 (centres unmarked) | -35.4%
51 | O=S(=O)(c1ccc(Br)cc1)N1CCn2c(nc3ccccc32)C1 | -7.4%
52 | CCn1c(COc2ccccc2OC)nc2ccccc21 | 2.28%
53 | CCc1cccc(C)c1NC(=S)N(CCCN1CCN(C)CC1)Cc1cccs1 | -30.9%
54 | c1csc(CNc2ncnc3sccc23)c1 | -20.3%
55 | COc1ccc(NC(=O)CN(C)C(=O)CCC2CCCC2)cc1 | 5.49%
56 | CC(C)Cn1c(N)c(C(=O)COC(=O)[C@H](C)NC(=O)c2ccccc2Cl)c(=O)n(C)c1=O | -53.1%
57 | O=C(CN1CCCCCC1)N/N=C/c1cccc(Cl)c1 | -37.5%
58 | CCOc1ccc(NC(=O)C2CCN(C(=O)C3CC(=O)N(c4ccc(C)cc4)C3)CC2)cc1 (centres unmarked) | -22.1%
59 | CCOC(=O)c1oc2ccccc2c1NC(=O)COc1ccc(F)cc1 | 14%
60 | Cn1cc(CN2CCC(C(=O)N3CCCC3)CC2)c(-c2ccccc2F)n1 | -4.8%
61 | COc1ccc(CN(C)C(=O)C2CCN(C(=O)Nc3ccccc3)CC2)cc1 | -16.3%
62 | Fc1ccccc1CCNCc1ccccc1 | 5.42%
